{
  "source": "PubChem BioAssay (Tox21)",
  "note": "Activity calls are given as the source filed them. A call without a number means that no potency is given here. Calls follow the shape of the dose curve; as a rule, active = well fitted activation curve with a large enough effect in the repeat runs; inconclusive = weak or mixed curves; inactive = flat fitted curve, though single readings scatter.",
  "data": [
    {"target": "KiSS-1 receptor (Homo sapiens) (UniProt Q969F8)", "sequence (Q969F8 whole entry, looked up)": "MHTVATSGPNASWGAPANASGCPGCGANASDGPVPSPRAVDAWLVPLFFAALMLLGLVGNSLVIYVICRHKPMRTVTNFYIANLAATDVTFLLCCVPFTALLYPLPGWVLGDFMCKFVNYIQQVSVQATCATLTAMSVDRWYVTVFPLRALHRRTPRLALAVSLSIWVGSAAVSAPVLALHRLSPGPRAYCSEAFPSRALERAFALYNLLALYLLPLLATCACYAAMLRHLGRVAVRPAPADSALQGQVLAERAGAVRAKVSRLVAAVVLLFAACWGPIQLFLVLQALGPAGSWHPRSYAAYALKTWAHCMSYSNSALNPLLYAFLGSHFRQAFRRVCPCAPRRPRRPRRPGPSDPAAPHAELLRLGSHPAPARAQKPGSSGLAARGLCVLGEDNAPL", "experiment": "Human kisspeptin (KISS1R) small molecule agonists, calcium flux assay in KISS1R-HEK293 cells (AID 1920064)", "conditions": "KISS1R-HEK293, calcium flux fluorescence, agonist; series mostly up to 76.8 µM; activation: at the top concentration", "description": "National Center for Advancing Translational Sciences [NCATS]\nDivision of Preclinical Innovation [DPI]\nU.S. Environmental Protection Agency [EPA]\nNational Institutes of Environmental Health Sciences [NIEHS]\nNational Toxicology Program [NTP]\nU.S. Food and Drug Administration [FDA]\nKisspeptin and its receptor KISS1R play key roles in mammalian reproduction due to their involvement in the onset of puberty and control of the hypothalamic-pituitary-gonadal axis such as regulates GnRH release from the hypothalamus. The kisspeptin/KISS1R system also plays a direct role in peripheral organs (including the ovary, testis, uterus, and placenta) and is implicated in reproductive diseases such as miscarriage and polycystic ovary syndrome (PCOS). Abnormal KISS1R activity is associated with abnormal puberty, infertility, endometriosis, and hormone-dependent tumors. The KISS1 receptor (KISS1R, also called GPR54), a G-protein-coupled receptor (GPCR), acts (through phospholipase C) to increase intracellular inositol trisphosphate and then release intracellular calcium stores. Cell-based KISS1R-HEK293 assay is using HEK293 cells that have been genetically engineered to express the human KISS1R, which activity can be measured by calcium signaling. A compound/drug can activate (agonist) KISS1R that can be monitored by levels of intracellular calcium.\nKISS1R-HEK293 cells developed by Codex Corp contain human KISS1R gene, which was stably integrated into HEK 293 cells. The compound activation can be detected by fluorescence intensity via calcium flux assay. This cell line has been used to screen the Tox21 10K compound library to identify agonists of KISS1R.\nKISS1R-Hek293 cells were dispensed at 1500 cells/4uL/well in 1536-well black wall/clear bottom plates using a multidrop dispenser. After the assay plates were incubated at a 37 C/5% CO2 incubator for 18 hours, 4 microL of Calcium Dye Solution was added to each well. The plates were incubated at 37 C for 1 hour. And then 23 nL of compounds dissolved in DMSO, positive controls, or DMSO only was transferred to the assay plate by a pin tool station. The fluorescence intensity in the plates was measured using FDSS 7000EX kinetic plate reader with a filter set of Ex/Em=480/540 for 3 min at 1 sec intervals. Each test compound was measured at 15 concentrations and in triplicates.", "values": [
      {"compound": "Nc1ccccc1C(=O)O", "Potency": "inactive"},
      {"compound": "CC(=O)C(Cl)Cl", "activation": "-0.421% (inactive)"},
      {"compound": "CC(C)Nc1ccc(Nc2ccccc2)cc1", "Potency": "inactive"},
      {"compound": "Cn1c(-c2ccccc2)cc(-c2ccccc2)[n+]1C", "Potency": "inactive"},
      {"compound": "CC(COc1ccc(Oc2ccccc2)cc1)Oc1ccccn1", "note": "(stereo not given)", "activation": "-1.55% (inactive)"},
      {"compound": "CC(C)C(C)(N)C#N", "note": "(stereo not given)", "activation": "0.692% (inactive)"},
      {"compound": "CNC(=O)O/N=C/C(C)(C)S(C)(=O)=O", "Potency": "inactive"},
      {"compound": "CCC1(c2ccc(N)cc2)CCC(=O)NC1=O", "note": "(stereo not given)", "Potency": "inactive"},
      {"compound": "C=CCBr", "activation": "-2.24% (inactive)"},
      {"compound": "CCC1(CC)C(=O)C=CNC1=O", "activation": "6.41% [at 35.3 µM] (inactive)"},
      {"compound": "C=C(C)CCl", "Potency": "inactive"},
      {"compound": "O=C(O)C(F)(F)C(F)(F)C(F)(F)C(F)(F)C(F)(F)C(F)(F)C(F)(F)F", "Potency": "inactive"},
      {"compound": "CCOP(=S)(OCC)SCCSCC", "Potency": "inactive"},
      {"compound": "OCCOc1ccccc1", "Potency": "inactive"},
      {"compound": "C=CCc1ccc(OC)cc1", "Potency": "inactive"},
      {"compound": "O=C1CCCN1", "Potency": "inactive"},
      {"compound": "O=S(=O)(O)OOS(=O)(=O)O", "Potency": "inactive"},
      {"compound": "CCOP(=O)(OCC)Oc1ccc([N+](=O)[O-])cc1", "Potency": "inactive"},
      {"compound": "CCN(Cc1ccc(Cl)nc1)/C(=C/[N+](=O)[O-])NC", "activation": "6.71% [at 35.3 µM] (inactive)"},
      {"compound": "c1ccc(P(c2ccccc2)c2ccccc2)cc1", "Potency": "inactive"},
      {"compound": "O=C=NC1CCCCC1", "activation": "2.02% (inactive)"},
      {"compound": "CC(C)OS(C)(=O)=O", "activation": "0.302% (inactive)"},
      {"compound": "Clc1cccc(Cl)c1", "Potency": "inactive"},
      {"compound": "CN(C)c1ccc(N=O)cc1", "Potency": "inactive"},
      {"compound": "C=C(Cl)CCl", "activation": "-1.67% (inactive)"},
      {"compound": "CNC(=O)CSP(=S)(OC)OC", "Potency": "inactive"},
      {"compound": "COC(=O)c1ccccc1CS(=O)(=O)NC(=O)Nc1nc(OC)cc(OC)n1", "activation": "-0.0269% (inactive)"},
      {"compound": "CC(=O)C1CCOC1=O", "note": "(stereo not given)", "Potency": "inactive"},
      {"compound": "Cc1ccc(N)cc1Cl", "Potency": "inactive"},
      {"compound": "NCC(O)c1ccc(O)cc1", "note": "(stereo not given)", "Potency": "inactive"},
      {"compound": "CC(C)N(C(=O)SCC(Cl)=C(Cl)Cl)C(C)C", "Potency": "inactive"},
      {"compound": "Nc1cccc(Cl)c1", "Potency": "inactive"},
      {"compound": "CCCC[n+]1cccc(C)c1", "Potency": "inactive"},
      {"compound": "CCC1(c2ccccc2)CCC(=O)NC1=O", "note": "(stereo not given)", "activation": "0.583% [at 35.3 µM] (inactive)"},
      {"compound": "CC(C)(C)C(=O)C(Cl)Cl", "activation": "-1.12% (inactive)"},
      {"compound": "CC(C)OC(=S)S", "activation": "3.42% (inactive)"},
      {"compound": "Nc1nc(N)nc(Cl)n1", "activation": "-2.93% (inactive)"},
      {"compound": "CC(C)OC(=O)Nc1cccc(Cl)c1", "Potency": "inactive"},
      {"compound": "C[C@H]1O[C@H](OC2[C@@H](O)[C@@H](O)C(O)[C@H](O)[C@H]2O)[C@@H](N)C[C@@H]1N=C(N)C(=O)O", "note": "(stereo not given in full)", "activation": "0.68% (inactive)"},
      {"compound": "CCBr", "activation": "-0.172% (inactive)"}
    ]}
  ]
}
